From PubChem
This is a sample that favours compounds with a hit; in the whole collection about 11% have one here.
L3MBTL1 block: qHTS Assay for the Inhibitors of L3MBTL1 | AlphaScreen L3MBTL1–H3K9me1 peptide binding | Potency, µM (top dose mostly 57.1 µM), usual class: inhibitors | 0.66% of 230,000 active | AID 485360, 2010; further: nearly all actives have a fitted effect of over 60% in size
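Displacement of a biotinylated histone H3(1-15) peptide monomethylated at Lys9 (75 nM) from L3MBTL1 (50 nM) was measured by AlphaScreen after a 30 min room-temperature compound incubation; cefsulodin titration served as intraplate control.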
G9a inh: qHTS Assay for Inhibitors of Histone Lysine Methyltransferase G9a. Histone-lysine N-methyltransferase EHMT2 (Homo sapiens), Q96KQ7. G9a H3K9 monomethylation, AlphaScreen, 2 h. Potency, µM (titrated, usually from 102 µM), hits mostly inhibitors. 8.8% of 350,000 active. AID 504332, 2011; further: nearly all actives have a fitted effect of over 75% in size
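G9a (20 nM) was preincubated 15 min with compound, then reacted 2 h at room temperature with 500 nM biotin-H3K9 peptide and 20 µM SAM. Monomethyl-H3K9 detected by AlphaScreen using anti-H3K9me1 antibody.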
HP1b chromo inh: HTS for Inhibitors of HP1-beta Chromodomain Interactions with Methylated Histone Tails; Chromobox protein homolog 1 (Homo sapiens), P83916; AlphaScreen HP1-beta / biotin-H3K9me3 peptide binding; Potency, µM (series often up to 114 µM), most hits filed as inhibitors; 0.56% of 390,000 active; AID 540317, 2011; further: nearly all actives have a fitted effect of over 70% in size
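HP1-beta protein (50 nM final) preincubated 30 min at room temperature with biotinylated H3(1-18)K9me3 peptide (50 nM) in PBS pH 7.4, 0.01% Tween-20, then compound added for 30 min. AlphaScreen streptavidin donor/nickel chelate acceptor beads (10 ug/mL final), 30 min dark, luminescence read.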
JMJD2A Tudor: qHTS Assay for Inhibitors of JMJD2A-Tudor Domain | Lysine-specific demethylase 4A (Homo sapiens), O75164 | AlphaScreen JMJD2A-Tudor / H3K4me3 peptide binding | Potency, µM (highest dose often 114 µM), hits mostly inhibitors | 4.4% of 390,000 active | AID 504339, 2011; further: nearly all actives have a fitted effect of over 50% in size
BAZ2B inh: qHTS Assay for Inhibitors of BAZ2B; Bromodomain adjacent to zinc finger domain protein 2B (Homo sapiens), Q9UIF8; AlphaScreen BAZ2B-H3K14Ac peptide displacement; Potency, µM (top dose mostly 114 µM), most hits filed as inhibitors; 4.4% of 360,000 active; AID 504333, 2011; further: nearly all actives have a fitted effect of over 60% in size
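BAZ2B 50 nM plus b-H3(5-23)K14Ac 50 nM, PBS pH 7.4/0.01% Tween-20, 30 min RT; compound added (max 110 uM), 30 min RT; streptavidin donor/Ni-chelate acceptor beads 10 ug/mL final, 20 min dark; AlphaScreen read.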
Hits are given with their value; [ ] = another dose, or the depositor's remark. The call rests on the fitted dose curve; in most records, active means well fitted inhibition curve with a large enough effect; inconclusive means small, poorly fitted or top-dose-only effect; inactive means no such curve, though single readings can be large or run the other way.

For Cc1cc(C)c2cc(CN(CCO)Cc3nnnn3Cc3ccccc3)c(=O)[nH]c2c1 the results were L3MBTL1 block inactive, G9a inh 40µM, HP1b chromo inh inactive, JMJD2A Tudor inactive and BAZ2B inh inactive.
CC1CC(Nc2cccc(O)c2)=CC(=O)O1 (stereo unspecified) was read as G9a inh inactive[2.33 µM], HP1b chromo inh inactive, JMJD2A Tudor inactive and BAZ2B inh inactive.
CC(=O)NC1[C@H]([C@H](O)[C@H](O)CO)OC(C(=O)O)=C[C@H]1N=C(N)N (stereo partly specified) was read as G9a inh inactive.
C=NCc1cc2c(OC[C@@H](O)CNC(C)(C)C)cccc2[nH]1 was read as G9a inh inactive.
For CC(=O)N1CCC(C(=O)N2CCN(S(=O)(=O)c3ccc(F)cc3)CC2)CC1 the results were G9a inh inactive, HP1b chromo inh inactive, JMJD2A Tudor inactive and BAZ2B inh inactive.
`Cc1ccccc1Nc1c(-c2ccc(N3CCOCC3)cc2)nc2ccc(Cl)cn12` gave G9a inh inconclusive, HP1b chromo inh inactive, JMJD2A Tudor inconclusive and BAZ2B inh inactive.
For COc1ccc(NC(=O)CCC(=O)c2cccs2)cc1Cl the results were G9a inh inactive, HP1b chromo inh inactive, JMJD2A Tudor inactive and BAZ2B inh inactive.
Screening COc1cc2c(C(=O)N3CCN(c4ccc(F)cc4)CC3)cn(CC(C)C)c(=O)c2cc1OC returned G9a inh inactive, HP1b chromo inh inactive, JMJD2A Tudor inactive and BAZ2B inh inactive.
O/N=C1/CCCSc2ccccc21 was read as L3MBTL1 block inactive, G9a inh inactive, HP1b chromo inh inactive, JMJD2A Tudor inconclusive and BAZ2B inh inactive.
For CC(=O)Nc1ccc(-n2cc(-c3ccccc3)[nH]c2=S)cc1 the results were L3MBTL1 block inactive, G9a inh 1.4µM, HP1b chromo inh inconclusive, JMJD2A Tudor 0.89µM and BAZ2B inh inconclusive.
For COc1ccc(C(=O)Oc2c(Sc3ccc(Cl)cc3)c(C)nn2C(C)(C)C)cc1OC the results were G9a inh inactive, HP1b chromo inh inactive, JMJD2A Tudor inactive and BAZ2B inh inactive.
Screening Cc1ccc(C(=O)Nc2c(C)n(C)n(-c3ccccc3)c2=O)cc1 returned L3MBTL1 block inactive, HP1b chromo inh inactive, JMJD2A Tudor inactive and BAZ2B inh inactive.
Screening CCCCCC(=O)Nc1nc(C)c(-c2csc(Nc3cc(Cl)ccc3OC)n2)s1 returned L3MBTL1 block inactive, G9a inh inconclusive, HP1b chromo inh inconclusive, JMJD2A Tudor inconclusive and BAZ2B inh inconclusive.
For Nc1cc(Cl)ccc1N1CCCC1 the results were L3MBTL1 block inactive, G9a inh 14µM, HP1b chromo inh inactive, JMJD2A Tudor inconclusive and BAZ2B inh inconclusive.
CSc1nc(C)cc(Nc2c(C)cc(C)cc2C)n1 was read as G9a inh inactive, HP1b chromo inh inactive, JMJD2A Tudor inactive and BAZ2B inh inactive.
For Cc1ccc(CNc2nc(C)c(C(=O)N(C)C)s2)cc1 the results were G9a inh inactive, HP1b chromo inh inactive, JMJD2A Tudor inactive and BAZ2B inh inactive.
Screening CCOC(=O)c1ccccc1NC(=O)N1CCC(CN2CCCCC2)CC1 returned G9a inh inactive, HP1b chromo inh inactive, JMJD2A Tudor inactive and BAZ2B inh inactive.
Screening CC1CCN(C(=O)Cn2cc(SCc3ccccc3)c3ccccc32)CC1 returned G9a inh inactive, HP1b chromo inh inactive, JMJD2A Tudor inactive and BAZ2B inh inactive.
`O=C(NCc1ccccc1Cl)c1ccc(CSCc2cccc(F)c2)o1` gave G9a inh inactive, HP1b chromo inh inactive, JMJD2A Tudor inactive and BAZ2B inh inactive.
For CCc1ccc(C(=O)NNc2ccc(C)c(Cl)c2)cc1 the results were L3MBTL1 block inactive, G9a inh 7.9µM, HP1b chromo inh inactive, JMJD2A Tudor inactive and BAZ2B inh inactive.
`O=c1c(-c2ccco2)[n+]([O-])c2ccccc2n1OCc1c(F)cccc1F` gave L3MBTL1 block inactive, HP1b chromo inh inactive, JMJD2A Tudor inactive and BAZ2B inh inactive.
`CSc1nsc(SCC(=O)NCc2ccccc2)n1` gave G9a inh 39.8µM, HP1b chromo inh inactive, JMJD2A Tudor inactive and BAZ2B inh inactive.
COc1cc2c(cc1OC)CN(CC(=O)NC(=O)NCc1ccccc1)CC2 was read as L3MBTL1 block inactive, G9a inh 56µM, HP1b chromo inh inactive, JMJD2A Tudor inactive and BAZ2B inh inactive.
CCc1cc2cc(C)cc(C)c2[nH]c1=S was read as G9a inh 1.41µM, HP1b chromo inh inactive, JMJD2A Tudor 8.91µM and BAZ2B inh inconclusive.
Screening [O-]/C(=C(\C(=S)Nc1ccc(Cl)cc1)[n+]1ccccc1)c1ccc(OC(F)F)cc1 returned L3MBTL1 block inactive, G9a inh 11µM, HP1b chromo inh inactive, JMJD2A Tudor inconclusive and BAZ2B inh inconclusive.
`O=C(CSc1ncn[nH]1)c1ccccc1` gave L3MBTL1 block inactive, G9a inh 3.2µM, HP1b chromo inh inactive, JMJD2A Tudor 25µM and BAZ2B inh inconclusive.
CCOc1ccc(-c2nc(C#N)c(N3CCCCCC3)o2)cc1 was read as L3MBTL1 block inactive, G9a inh 7.9µM, HP1b chromo inh inconclusive, JMJD2A Tudor 35µM and BAZ2B inh 11µM.
Screening CN(c1ccccc1)c1ccc(/C=C(\C#N)c2nnc3n2CCCCC3)cc1[N+](=O)[O-] returned L3MBTL1 block inconclusive, G9a inh 40µM, HP1b chromo inh inconclusive, JMJD2A Tudor 45µM and BAZ2B inh 45µM.
`CCOc1ccc(CNC(=O)C2=Cc3cc(Br)ccc3OC2)cc1OC` gave G9a inh inactive, HP1b chromo inh inactive, JMJD2A Tudor inactive and BAZ2B inh inactive.
`COc1cc(C(=S)N2CCOCC2)ccc1OC(=O)c1cccc(C)c1` gave L3MBTL1 block inactive, G9a inh 22µM, HP1b chromo inh inactive, JMJD2A Tudor inconclusive and BAZ2B inh inconclusive.
Screening CC(=O)Nc1ccc(S(=O)(=O)N2CCC(C(=O)N[C@@H](C)C(=O)NC3CCCC3)CC2)cc1 returned G9a inh inactive, HP1b chromo inh inactive, JMJD2A Tudor inactive and BAZ2B inh inactive.
For O=C(CSc1nc(-c2ccccc2)nc2ccc(F)cc12)Nc1cccc(C(=O)O)c1 the results were G9a inh 71µM, HP1b chromo inh inactive, JMJD2A Tudor inconclusive and BAZ2B inh 79µM.
Screening CCCCN(CC)CCOc1cccc2ccccc12 returned G9a inh inactive.
